The values that follow come from publication PMC8384837, “Expanding the binding specificity for RNA recognition by a PUF domain”.

Assay in all cases: yeast three-hybrid, YBZ-1, SC-Leu-His + 0.5 mM 3-AT, 4 days
Common to all, as to settings: tags: N-Gal4 AD-HA kept; label: inside an RPR1-promoter hybrid RNA with tandem MS2 sites; ssRNA

In experiment [1] the target is PUM1 PUF domain R4-ANA (Homo sapiens, UniProt Q14671 828-1176, N971A;H972N;Q975A). An outline of the steps:
(§1)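 A centromeric plasmid in strain YBZ-1 co-expressed Pumilio-1 PUF domain libraries, randomized at the three base-contacting residues of each repeat, with matching RNA elements; the strain carries a LexA–MS2 coat fusion and a HIS3 reporter. After four days on SC-Leu (input) or SC-Leu-His + 0.5 mM 3-AT (selection), the repeat regions were PCR-amplified and Illumina-sequenced. The interaction score is the log change in variant frequency from input to selection, using log2 and a pseudocount of 1 where absent.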

Experiment [2] deals with PUM1 PUF domain R4-GND (Homo sapiens, UniProt Q14671 828-1176, N971G;H972N;Q975D). An outline of the steps: as §1
Experiment [3] deals with PUM1 PUF domain R2-RRT (Homo sapiens, UniProt Q14671 828-1176, N899R;Y900R;Q903T). An outline of the steps: as §1
Experiment [4] deals with PUM1 PUF domain R2-MVW (Homo sapiens, UniProt Q14671 828-1176, N899M;Y900V;Q903W). Put shortly: as §1
Experiment [5] concerns the target PUM1 PUF domain R2-KLS (Homo sapiens, UniProt Q14671 828-1176, N899K;Y900L;Q903S). An outline of the steps:
as §1

Experiment [6] addresses PUM1 PUF domain R3-PFD (Homo sapiens, UniProt Q14671 828-1176, C935P;R936F;Q939D). An outline of the steps: as §1
The target in experiment [7] is PUM1 PUF domain R5-RRM (Homo sapiens, UniProt Q14671 828-1176, C1007R;Q1011M). Put shortly: as §1
The target in experiment [8] is T1, PUM1 PUF domain R6-AWR (Homo sapiens, UniProt Q14671 828-1176, N1043A;Y1044W;Q1047R).
T1 sequence: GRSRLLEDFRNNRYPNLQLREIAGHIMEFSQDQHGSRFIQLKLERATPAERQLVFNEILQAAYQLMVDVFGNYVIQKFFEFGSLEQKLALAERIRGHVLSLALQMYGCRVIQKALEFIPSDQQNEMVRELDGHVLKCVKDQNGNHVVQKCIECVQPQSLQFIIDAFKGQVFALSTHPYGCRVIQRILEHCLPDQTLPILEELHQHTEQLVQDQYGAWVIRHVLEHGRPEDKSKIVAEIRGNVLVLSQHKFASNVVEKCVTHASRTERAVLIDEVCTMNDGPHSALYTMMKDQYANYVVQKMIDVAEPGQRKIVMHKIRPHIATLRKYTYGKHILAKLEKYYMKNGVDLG
An outline of the steps:
as §1

In experiment [9] the target is PUM1 PUF domain R3-SRK (Homo sapiens, UniProt Q14671 828-1176, C935S;Q939K). An outline of the steps:
as §1

The target of experiment [10] is PUM1 PUF domain R5-KKD (Homo sapiens, UniProt Q14671 828-1176, C1007K;R1008K;Q1011D). Put shortly: as §1

As to “GGCUAGAACUAGUGGAUCCCCCGGCGCCCGGCGGCUCGAGCCCGGGUAAGUGUAUAUAGUCUGCAUGCCGCCGGGCGCCAUGCCUGCAGGUCGACUCUAGAAAACAUG”, the binding signal is 3.28 log2 enrichment (interaction score) in [1] and 3.04 log2 enrichment (interaction score) in experiment [2].

In the case of “GGCUAGAACUAGUGGAUCCCCCGGCGCCCGGCGGCUCGAGCCCGGGUAAGUGUAAAGAGUCUGCAUGCCGCCGGGCGCCAUGCCUGCAGGUCGACUCUAGAAAACAUG”, the binding signal is 2.91 log2 enrichment (interaction score) in [3], 3.45 log2 enrichment (interaction score) in experiment [4] and 2.37 log2 enrichment (interaction score) in [5].

On to “GGCUAGAACUAGUGGAUCCCCCGGCGCCCGGCGGCUCGAGCCCGGGUAAGUGUAAAUAGUCUGCAUGCCGCCGGGCGCCAUGCCUGCAGGUCGACUCUAGAAAACAUG”, for which the binding signal in experiment [6] is 5.31 log2 enrichment (interaction score); in experiment [7], 2.27 log2 enrichment (interaction score); in experiment [8] it was 5.74 log2 enrichment (interaction score).

Consider “GGCUAGAACUAGUGGAUCCCCCGGCGCCCGGCGGCUCGAGCCCGGGUAAGUGUUAAUAGUCUGCAUGCCGCCGGGCGCCAUGCCUGCAGGUCGACUCUAGAAAACAUG”, for which the binding signal in [7] is 4.73 log2 enrichment (interaction score).

For the sequence “GGCUAGAACUAGUGGAUCCCCCGGCGCCCGGCGGCUCGAGCCCGGGUAAGUGUACAUAGUCUGCAUGCCGCCGGGCGCCAUGCCUGCAGGUCGACUCUAGAAAACAUG”, in experiment [1], the binding signal is 2.08 log2 enrichment (interaction score).

As to “GGCUAGAACUAGUGGAUCCCCCGGCGCCCGGCGGCUCGAGCCCGGGUAAGUGCAAAUAGUCUGCAUGCCGCCGGGCGCCAUGCCUGCAGGUCGACUCUAGAAAACAUG”, the binding signal in experiment [8] is 2.34 log2 enrichment (interaction score).

For the sequence “GGCUAGAACUAGUGGAUCCCCCGGCGCCCGGCGGCUCGAGCCCGGGUAAGUGUGAAUAGUCUGCAUGCCGCCGGGCGCCAUGCCUGCAGGUCGACUCUAGAAAACAUG”, the binding signal in [7] was 1.28 log2 enrichment (interaction score).

Take “GGCUAGAACUAGUGGAUCCCCCGGCGCCCGGCGGCUCGAGCCCGGGUAAGUGUAAUUAGUCUGCAUGCCGCCGGGCGCCAUGCCUGCAGGUCGACUCUAGAAAACAUG”: the binding signal in experiment [6] was 4.25 log2 enrichment (interaction score); in experiment [9] it was 2.4 log2 enrichment (interaction score).

Take “GGCUAGAACUAGUGGAUCCCCCGGCGCCCGGCGGCUCGAGCCCGGGUAAGUGUCAAUAGUCUGCAUGCCGCCGGGCGCCAUGCCUGCAGGUCGACUCUAGAAAACAUG”: the binding signal in experiment [7] was 4.35 log2 enrichment (interaction score); in experiment [10], 3.56 log2 enrichment (interaction score).
